Experimental data: PubChem BioAssay AID686997 (Broad Institute, 2013)
Entries with a potency or affinity are not part of this list. Calls of active or inactive are those of the source.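 How the source made its calls: active means compound lowering the viability signal whose fitted half-maximal dose is at most twice its top tested dose; inconclusive means flat curve with 30 to 70% inhibition, or poor fit; inactive means the rest.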

assay: PubChem AID 686997; details: C. neoformans growth, alamar blue, 72 h (sorbitol counter-screen); series mostly up to 35 µM; activity change, negative = inhibition: at the top concentration

SMILES	activity change, negative = inhibition
COc1ccccc1NC(=S)NCc1ccc(Cl)cc1	1.84% (inactive)
Cc1ccc(C(=O)NC(=S)Nc2ccc(N3CCOCC3)cc2)cc1	9.23% (inactive)
O=C(NC(=S)Nc1ccc(Br)cc1)C1CCC1	1.92% (inactive)
CCc1nc(N2CCCCC2C)c2oc3ccccc3c2n1 (stereo not drawn)	9.52% (inactive)
CO[C@H]1CN(C)C(=O)c2cc(NC(=O)C3CC3)ccc2OC[C@@H](C)N(Cc2cncnc2)C[C@H]1C	8.68% (inactive)
CCOC(=O)NC(=S)Nc1ccc(C(C)(C)C)cc1	-8.87% (inactive)
CCc1ccc(C(=O)NC(=S)NCc2cccnc2)cc1	7.29% (inactive)
CCc1ccc(C(C)NC(=S)NCc2ccc(F)cc2)cc1 (stereo not drawn)	4.02% (inactive)
COc1ccccc1NC(=S)NCc1ccccc1Cl	7.46% (inactive)
COc1ccc(NC(=S)NCc2ccc(Cl)cc2)c(OC)c1	8.07% (inactive)
Cc1cc(C(=O)NC(=S)Nc2ccccc2N2CCOCC2)ccc1[N+](=O)[O-]	3.41% (inactive)
S=C(NCc1ccccc1)NCC1COc2ccccc2O1 (stereo not drawn)	-4.42% (inactive)
COC(=O)C1=C(C)N(Cc2ccccc2)C(=S)N[C@H]1c1cccc(F)c1	-1.98% (inactive)
CC(C)CC1(C)N=C(c2ccccc2)C(=S)N1 (stereo not drawn)	8.07% (inactive)
O=C(NC(=S)Nc1cccc(F)c1)c1cccc([N+](=O)[O-])c1	7.08% (inactive)
Fc1ccccc1NC(=S)NN(Cc1ccccc1)c1ccccc1	-2.68% (inactive)
O=C(NC(=S)NCC1COc2ccccc2O1)c1ccc(Cl)cc1 (stereo not drawn)	16.9% [at 46 µM] (inactive)

SMILES	activity change, negative = inhibition
COc1ccccc1CNC(=S)NCc1ccc(Cl)cc1	-4.87% (inactive)
COC(=O)C1=C(C)N(CC(C)C)C(=S)NC1c1cccc(F)c1 (stereo not drawn)	4.94% [at 42 µM] (inactive)
CCCCN1C(=S)NC[C@@H]1Cc1ccccc1	2.5% (inactive)
COc1cccc(NC(=S)NC(=O)Cc2ccc(Cl)cc2)c1	7.7% (inactive)
CCCCNC(=S)N/N=C/c1ccc(C#N)cc1	-5.24% (inactive)
Cc1ccc(C)c(NC(=O)C2(C)CCCN2C(=O)C(C)C)c1 (stereo not drawn)	13.8% [at 56 µM] (inactive)
O=C(NC(=S)Nc1cc(Cl)ccc1N1CCOCC1)c1ccccc1[N+](=O)[O-]	9.06% (inactive)
O=C(NC(=S)Nc1ccccc1N1CCCC1)c1ccccc1[N+](=O)[O-]	3.81% (inactive)
O=C(NC(=S)Nc1ccccc1N1CCCC1)c1ccc([N+](=O)[O-])cc1	-3.51% (inactive)
O=C(NCCN1CCCCC1)[C@H]1N[C@H]2c3ccc(-c4ccncc4)c(=O)n3C[C@H]2[C@@H]1CO	13.6% (inactive)
Fc1ccccc1NC(=S)NCCc1cccc(Cl)c1	-1.31% (inactive)
O=C(NC(=S)Nc1ccccc1N1CCOCC1)c1cccc([N+](=O)[O-])c1	5.09% (inactive)
O=C(Cc1ccccc1)N[C@H]1C=C[C@@H](CC(=O)N2CCOCC2)O[C@@H]1CO	15.1% (inactive)
S=C(NCCCc1ccccc1)Nc1ccccc1	10.1% (inactive)
COc1ccc(CNC(=S)NCc2ccc(OC(C)C)cc2)cc1	1.25% (inactive)
COC(=O)C1=C(C)N(Cc2ccc(F)cc2)C(=S)NC1c1ccc(F)cc1 (stereo not drawn)	17.6% [at 16 µM] (inactive)
